{"source": "ChEMBL document CHEMBL1201862", "about": "“PubChem BioAssay data set” (2004)", "note": "Screen size: about 400,000 compounds; about 1,900 (0.47%) were called active. Not shown: some 14% with an inconclusive outcome. The rule behind the calls is not given here. Many of the other results were omitted from the sample, so actives are more common in it than they were."}
{"molecular_target": "Ataxin-2 (Homo sapiens) (UniProt Q99700)", "sequence (Q99700 whole entry)": "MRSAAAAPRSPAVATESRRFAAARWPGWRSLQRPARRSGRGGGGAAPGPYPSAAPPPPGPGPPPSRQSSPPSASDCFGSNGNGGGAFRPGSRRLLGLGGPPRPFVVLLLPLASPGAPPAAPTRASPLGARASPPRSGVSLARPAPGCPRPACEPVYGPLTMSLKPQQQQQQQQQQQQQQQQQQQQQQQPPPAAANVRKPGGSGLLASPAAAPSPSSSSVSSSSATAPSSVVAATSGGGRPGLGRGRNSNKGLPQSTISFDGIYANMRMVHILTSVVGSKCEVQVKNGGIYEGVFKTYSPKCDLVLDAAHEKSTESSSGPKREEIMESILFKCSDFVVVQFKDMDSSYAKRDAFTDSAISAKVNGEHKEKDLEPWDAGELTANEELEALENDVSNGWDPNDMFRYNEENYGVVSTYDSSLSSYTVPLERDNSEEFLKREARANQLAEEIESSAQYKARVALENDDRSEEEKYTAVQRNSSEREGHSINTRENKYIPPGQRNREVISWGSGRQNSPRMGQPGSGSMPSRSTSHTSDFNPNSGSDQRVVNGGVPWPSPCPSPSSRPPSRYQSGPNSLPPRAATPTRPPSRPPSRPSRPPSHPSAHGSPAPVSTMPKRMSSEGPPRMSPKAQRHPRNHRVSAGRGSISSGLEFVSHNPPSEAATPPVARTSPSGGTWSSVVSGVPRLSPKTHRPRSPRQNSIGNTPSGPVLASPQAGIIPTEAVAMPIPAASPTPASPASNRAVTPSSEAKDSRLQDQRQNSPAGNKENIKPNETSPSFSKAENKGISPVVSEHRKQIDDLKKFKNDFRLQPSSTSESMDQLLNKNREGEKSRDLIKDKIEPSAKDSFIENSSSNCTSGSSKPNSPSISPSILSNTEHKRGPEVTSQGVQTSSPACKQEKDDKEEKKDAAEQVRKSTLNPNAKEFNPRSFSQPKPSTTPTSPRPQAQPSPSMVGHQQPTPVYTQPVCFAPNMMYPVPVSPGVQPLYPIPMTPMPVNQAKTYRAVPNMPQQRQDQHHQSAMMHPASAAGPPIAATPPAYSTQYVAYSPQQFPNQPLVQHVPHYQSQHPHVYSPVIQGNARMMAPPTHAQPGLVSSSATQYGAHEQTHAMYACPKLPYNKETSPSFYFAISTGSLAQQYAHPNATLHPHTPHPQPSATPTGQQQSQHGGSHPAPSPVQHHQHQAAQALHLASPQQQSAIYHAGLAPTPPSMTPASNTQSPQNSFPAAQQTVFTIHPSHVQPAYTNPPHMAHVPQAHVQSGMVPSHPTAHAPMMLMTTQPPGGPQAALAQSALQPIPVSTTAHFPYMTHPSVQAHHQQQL", "experiment": "qHTS for Inhibitors of ATXN expression.", "assay_type": "functional"}
{"smiles": "COc1ccc(S(=O)(=O)Nc2ccccc2OC)cc1NN=C1C(=O)NC(=S)NC1=O", "Potency": "39.8 µM (active)"}
{"smiles": "COc1ccc2[nH]c(C)c(CCNCc3cn(C)c4ccccc34)c2c1", "Potency": "17.8 µM (active)"}
{"smiles": "CCn1nc(/C=C/c2ccccc2)nc2c(=O)n(C)c(=O)nc1-2", "Potency": "10.6 µM (active)"}
{"smiles": "CC1=NCCc2c1[nH]c1cc(O)ccc21", "Potency": "inactive"}
{"smiles": "CCc1nc2ccc(N3CCN(C)CC3)cc2nc1CC", "Potency": "inactive"}
{"smiles": "Cc1ccc(OCCOc2cccc(C=C3C(=O)NC(=O)NC3=O)c2)cc1", "Potency": "inactive"}
{"smiles": "Cc1cc(=O)oc2cc(OCC(=O)N3CCN(C(C)c4ccccc4)CC3)c(Cl)cc12", "note": "(stereo not drawn)", "Potency": "inactive"}
{"smiles": "O=C(NCc1ccccc1)c1cccn(Cc2cccc(Cl)c2)c1=O", "Potency": "inactive"}
{"smiles": "COc1cc(Cl)ccc1Nc1ncc(C(=O)N2CCN(c3ccccc3OC)CC2)c2ccccc12", "Potency": "inactive"}
{"smiles": "CCOC(=O)c1c(N)n(Cc2ccco2)c2nc3ccccc3nc12", "Potency": "inactive"}
{"smiles": "O=C(NCCc1ccccc1)[C@@H]1CC=C[C@@H]2CCN(Cc3ccc(Cl)c(Cl)c3)C(=O)[C@@H]21", "Potency": "25.1 µM (active)"}
{"smiles": "O=c1ccc2cc(OC3O[C@H](CO)[C@@H](O)[C@H](O)[C@H]3O)c(O)cc2o1", "note": "(stereo partly drawn)", "Potency": "inactive"}
{"smiles": "CC1(C)OC(c2ccccc2)=C/C(=C/C=C2C(=O)NC(=S)NC2=O)O1", "Potency": "inactive"}
{"smiles": "Clc1ccc(C(Cn2ccnc2)OCc2csc3c(Cl)cccc23)c(Cl)c1", "note": "(stereo not drawn)", "Potency": "28.2 µM (active)"}
{"smiles": "COCCNC(=O)c1c(NC(=O)c2ccc(Br)o2)n(Cc2ccccc2)c2nc3ccccc3nc12", "Potency": "inactive"}
{"smiles": "CC(=O)OC(C)(C)/C=C/C(=O)[C@](C)(O)[C@H]1[C@H](O)C[C@@]2(C)[C@@H]3CC=C4[C@H](C[C@H](O)C(=O)C4(C)C)[C@]3(C)C(=O)C[C@]12C", "Potency": "39.8 µM (active)"}
{"smiles": "CCOP(=O)(OCC)c1nc(-c2ccc(F)cc2)oc1NCc1ccccc1", "Potency": "inactive"}
{"smiles": "CCC1(OC(=O)CN)C(=O)OCc2c1cc1n(c2=O)Cc2cc3ccccc3nc2-1", "note": "(stereo not drawn)", "Potency": "inactive"}
{"smiles": "Cc1cccc(C)c1-n1nnnc1C(C1CC1)N1CCC2(CC1)C(=O)NCN2c1ccccc1", "note": "(stereo not drawn)", "Potency": "39.8 µM (active)"}
{"smiles": "O=C1NC(=S)N(c2ccccc2F)C(=O)/C1=C\\c1cccs1", "Potency": "31.6 µM (active)"}
{"smiles": "CCOC(=O)[C@]12Cc3c(cc(OC)c(OC)c3OC)[C@H]1N(C)C(=O)c1cc(OC)ccc12", "Potency": "11.2 µM (active)"}
{"smiles": "Nc1ccc2c3c(cccc13)-c1ccccc1-2", "Potency": "inactive"}
{"smiles": "COc1ccc2c3c([nH]c2c1)C(C)=NCC3", "Potency": "inactive"}
{"smiles": "Oc1nc2ccccc2n1C1CCN(C(c2ccccc2OC(F)(F)F)c2nnnn2-c2ccc3c(c2)OCCO3)CC1", "note": "(stereo not drawn)", "Potency": "39.8 µM (active)"}
{"smiles": "CN1C(=O)C(=CNCCN2CCOCC2)C(=O)N(C)C1=S", "Potency": "inactive"}
{"smiles": "COc1ccc(CC(N)c2csc(NC(=O)Nc3ccccc3Oc3ccccc3)n2)cc1", "note": "(stereo not drawn)", "Potency": "39.8 µM (active)"}
{"smiles": "COCCCNC(=O)c1c(N)n(Cc2ccco2)c2nc3ccccc3nc12", "Potency": "inactive"}
{"smiles": "Cn1c(=O)oc2cc(NC(=O)CCl)ccc21", "Potency": "31.6 µM (active)"}
{"smiles": "CN1CCN(c2ccc([N+](=O)[O-])c3no[n+]([O-])c23)CC1", "Potency": "7.08 µM (active)"}
{"smiles": "CC[C@@H]1CN2CCc3cc(OC)c(OC)cc3[C@H]2C[C@@H]1C[C@H]1NCCc2cc(OC)c(OC)cc21", "Potency": "0.316 µM (active)"}
{"smiles": "CCC(Nc1ccccc1N)=C1C(=O)NC(=O)NC1=O", "Potency": "inactive"}
{"smiles": "CCCCn1c(NC(=O)c2ccc(Br)o2)c(C(=O)OCC)c2nc3ccccc3nc21", "Potency": "inactive"}
{"smiles": "Cc1c(CC(=O)N2C[C@H]3C[C@@H](C2)c2cccc(=O)n2C3)c(=O)oc2cc(O)c(Cl)cc12", "Potency": "inactive"}
{"smiles": "COc1cccc(C(=O)NCc2nc(-c3cccc(NC(=O)c4ccoc4C)c3)oc2C)c1OC", "Potency": "28.2 µM (active)"}
{"smiles": "Nc1ccc2ccc3cccc[n+]3c2c1", "Potency": "inactive"}
{"smiles": "COC1CCC(OC2CC(C3(C)CCC4(CC(O)C(C)C(C(C)/C=C(\\C)C(=O)C(C)CC(C)C(=O)O)O4)O3)OC3(OC(C4OC(O)(CO)C(C)CC4C)CC3C)C2C)OC1C", "note": "(stereo not drawn)", "Potency": "0.562 µM (active)"}
{"smiles": "O=C1NC(=S)N(c2ccc(F)cc2)C(=O)/C1=C\\c1ccoc1", "Potency": "inactive"}
{"smiles": "CN1CCc2cc3c(cc2[C@@H]1O)OCO3", "Potency": "inactive"}
{"smiles": "O=C(c1cccn2c(=O)c3cc(Cl)ccc3nc12)N1CCC2(CC1)OCCO2", "Potency": "inactive"}
{"smiles": "CC(C)OCCCNC(=O)c1c(N)n(CC2CCCO2)c2nc3ccccc3nc12", "note": "(stereo not drawn)", "Potency": "inactive"}
{"smiles": "Cc1cc(=O)oc2cc3c(cc12)CCCN3", "Potency": "inactive"}
{"smiles": "O=[N+]([O-])c1ccc(N2CCOCC2)c2cccnc12", "Potency": "inactive"}
{"smiles": "CCn1nc(-c2ccccc2)nc2c(=O)n(C)c(=O)nc1-2", "Potency": "20 µM (active)"}
{"smiles": "Nc1c2c(nc3ccccc13)CCN(Cc1ccccc1)C2", "Potency": "inactive"}
{"smiles": "CCOc1ccc2nc(NN=C3C(=O)NC(=S)NC3=O)sc2c1", "Potency": "15 µM (active)"}
{"smiles": "COCCOC(=O)c1c(N)n(Cc2ccco2)c2nc3ccccc3nc12", "Potency": "inactive"}
{"smiles": "Cc1nc2cc(OC(=O)N(C)Cc3cccc(-c4ccncc4)c3)ccc2s1", "Potency": "39.8 µM (active)"}
{"smiles": "Cc1ccc(C(=O)N[C@@H](C)CN2C3=NC[C@H](Cc4ccccc4)N3C[C@H]2Cc2ccc(O)cc2)cc1Br", "Potency": "22.4 µM (active)"}
{"smiles": "CCOc1ccc(NS(=O)(=O)c2ccc(Cl)c(NN=C3C(=O)NC(=S)NC3=O)c2)cc1Br", "Potency": "28.2 µM (active)"}
{"smiles": "Oc1nc2ccccc2n1C1CCN(C(CCc2ccccc2)c2nnnn2C2CCCCC2)CC1", "note": "(stereo not drawn)", "Potency": "39.8 µM (active)"}
{"smiles": "O=C(c1ccc(C(F)(F)F)cc1)C1CCCN(Cc2ccncc2)C1", "note": "(stereo not drawn)", "Potency": "inactive"}
{"smiles": "Cc1nc2ccc(N3CCN(C)CC3)cc2nc1C", "Potency": "inactive"}
{"smiles": "Cc1ccc(CN2CCCC(C(=O)c3cccc(C(F)(F)F)c3)C2)o1", "note": "(stereo not drawn)", "Potency": "inactive"}
{"smiles": "Clc1ccc(COC(Cn2ccnc2)c2ccc(Cl)cc2Cl)cc1", "note": "(stereo not drawn)", "Potency": "39.8 µM (active)"}
{"smiles": "Cc1cc(C)cc(N2C(=O)NC(=O)/C(=C/c3cccn3-c3ccc(Cl)cc3)C2=O)c1", "Potency": "39.8 µM (active)"}
{"smiles": "CCOc1ccc(C(=O)Nc2cccc(C(=O)OCc3cc(=O)n4nc(C5CC5)sc4n3)c2)cc1", "Potency": "3.55 µM (active)"}
{"smiles": "Cc1c(C)n(O)c2ccc3nonc3c12", "Potency": "inactive"}
{"smiles": "CC(C)(C)n1nnnc1C(c1cccc2ccccc12)N1CCC2(CC1)C(=O)NCN2c1ccccc1", "note": "(stereo not drawn)", "Potency": "39.8 µM (active)"}
{"smiles": "CCCCCC[C@H]1C(=O)O[C@H](C)[C@H](NC(=O)c2cccc(NC=O)c2O)C(=O)O[C@@H](C)[C@H]1OC(=O)CC(C)C", "Potency": "inactive"}
{"smiles": "NNC(=O)CN1C(=O)CN=C(c2ccccc2)c2cc(Br)ccc21", "Potency": "inactive"}
{"smiles": "O=C1NC(=O)N(Cc2ccccc2)C(=O)/C1=C/NNC(=O)c1ccncc1", "Potency": "inactive"}
{"smiles": "O=C(Nc1c(Cl)cccc1Cl)Oc1cccc2cccnc12", "Potency": "inactive"}
{"smiles": "O=C1NC(=O)N(CCc2ccc(F)cc2)C(=O)/C1=C/NNC(=O)c1ccncc1", "Potency": "inactive"}
{"smiles": "CC(C)CNC(=O)c1c(N)n(Cc2ccco2)c2nc3ccccc3nc12", "Potency": "inactive"}
{"smiles": "O=c1[nH]c2ccccc2n1C1CCN(CCCC(c2ccc(F)cc2)c2ccc(F)cc2)CC1", "Potency": "31.6 µM (active)"}
{"smiles": "NS(=O)(=O)c1ccc(NC=C2C(=O)N(C3CCCCC3)C(=O)N(C3CCCCC3)C2=O)cc1", "Potency": "39.8 µM (active)"}
{"smiles": "Nc1c(C(=O)NCC2CCCO2)c2nc3ccccc3nc2n1Cc1ccco1", "note": "(stereo not drawn)", "Potency": "inactive"}
{"smiles": "O=[N+]([O-])/C=C/c1c(Cl)cccc1Cl", "Potency": "4.74 µM (active)"}
{"smiles": "Cc1cccc(C)c1-n1nnnc1C(c1cccs1)N1CCC(n2c(O)nc3ccccc32)CC1", "note": "(stereo not drawn)", "Potency": "20 µM (active)"}
{"smiles": "CCn1cc(C(=O)NCCc2ccc(OC)c(OC)c2)c(=O)c2cc(S(=O)(=O)N(C)C3CCCCC3)ccc21", "Potency": "25.1 µM (active)"}
{"smiles": "Cc1cccc(C)c1-n1nnnc1C(c1ccnc2ccccc12)N1CCC2(CC1)C(=O)NCN2c1ccccc1", "note": "(stereo not drawn)", "Potency": "39.8 µM (active)"}
{"smiles": "COc1ccc(-n2nnnc2C(c2ccnc3ccccc23)N2CCC3(CC2)C(=O)NCN3c2ccccc2)cc1", "note": "(stereo not drawn)", "Potency": "39.8 µM (active)"}
{"smiles": "O=C1NC(=O)C(=CNc2cc(F)cc(F)c2)C(=O)N1", "Potency": "inactive"}
{"smiles": "ClCCN(CCCl)c1ccc(-n2cnc3c(Cl)ncnc32)cc1", "Potency": "35.5 µM (active)"}
{"smiles": "COCCNC(=O)c1c(N)n(Cc2ccco2)c2nc3ccccc3nc12", "Potency": "inactive"}
{"smiles": "COCCNC(=O)c1c(N)n(CCC(C)C)c2nc3ccccc3nc12", "Potency": "inactive"}
{"smiles": "O=[N+]([O-])c1ccc(N(CCO)CCO)c2c1no[n+]2[O-]", "Potency": "17.8 µM (active)"}
{"smiles": "Cc1oc(-c2ccccc2Cl)nc1CN1C(=O)CN=C(c2ccccc2)c2cc(Cl)ccc21", "Potency": "44.7 µM (active)"}
{"smiles": "Cn1c(=O)c2c(nc(NN/C=C3/C(=O)NC(=S)N(C4CCCCC4)C3=O)n2C)n(C)c1=O", "Potency": "inactive"}
{"smiles": "O=C1NC(=S)NC(=O)C1=NNc1ccc2c(c1)OCCO2", "Potency": "44.7 µM (active)"}
{"smiles": "COc1ccc2cc1Oc1ccc(cc1)C[C@H]1c3cc(c(OC)cc3CCN1C)Oc1c(O)c(OC)cc3c1[C@H](C2)N(C)CC3", "Potency": "20 µM (active)"}
{"smiles": "CCC1C(=O)OCC1Cc1cncn1C", "note": "(stereo not drawn)", "Potency": "inactive"}
{"smiles": "COC(=O)c1ccc(C(C(=O)NC2CCCCC2)N(CCN2CCOCC2)C(=O)Cc2cccs2)cc1", "note": "(stereo not drawn)", "Potency": "inactive"}
{"smiles": "O=C(NNC(=O)C12CC3CC(CC(C3)C1)C2)c1ccccc1F", "Potency": "inactive"}
{"smiles": "COc1ccc(Nc2nc(N)nc(CSc3nc4ccccc4s3)n2)cc1", "Potency": "39.8 µM (active)"}
{"smiles": "Cc1ccc([C@H]2C[C@H](O)[C@@H](n3cc(COC(=O)c4ccccc4)nn3)CN2CC2CCCCC2)cc1", "Potency": "31.6 µM (active)"}
{"smiles": "N=C(N)N/N=C/c1ccc(N2CCOCC2)cc1", "Potency": "inactive"}
{"smiles": "CCOC(=O)c1c(NS(=O)(=O)c2ccccc2)n(CCCOC)c2nc3ccccc3nc12", "Potency": "inactive"}
{"smiles": "ClCCN(CCCl)c1ccc(C=Cc2ccncn2)cc1", "Potency": "inactive"}
{"smiles": "C[C@@]12CC[C@H]3[C@@H](CC[C@]4(O)C[C@H](O)CC[C@@]34C=O)[C@]1(O)CC[C@@H]2C1=CC(=O)OC1", "Potency": "0.708 µM (active)"}
{"smiles": "Cc1cccc(OP(N)(=O)Oc2cccc(C)c2)c1", "Potency": "inactive"}
{"smiles": "CCOCCSc1nc2c(c(-c3cccs3)c1C#N)CC/C2=C/c1cccs1", "Potency": "inactive"}
{"smiles": "C=C1C(=O)O[C@@H]2C[C@@H](C)[C@@H]3C=CC(=O)[C@@]3(C)[C@@H](O)[C@H]12", "Potency": "20 µM (active)"}
